In the library only some 3.6% were active in any assay of this set; here they are far more common.
Pf apPOL inh – Pf-apPOL DNA polymerase inhibition; Recombinant Pf-apPOL, molecular beacon fluorescence, 1.5 h; actives 0.25% (n = 210,000); inhibition, % at 10 µM
mHTT-CaM PPI inh – mHTT-calmodulin interaction abrogation. P42858. AlphaScreen His-mHTT/GST-CaM binding, luminescence. inhibition, % at 15 µM. actives 3.6% (n = 190,000). AID 1671202
Hits are given with their value. Cut-off read from the data, not from the text of the source: active = inhibition above about 50%; inactive = the rest.

O=C(Nc1ccc(F)cc1)Nc1nccn(-c2ccc(F)cc2)c1=O was read as Pf apPOL inh inactive and mHTT-CaM PPI inh inactive.
For O=C1NC(=O)C(=Cc2cn(CCOc3ccccc3)c3ccccc23)C(=O)N1 the results were Pf apPOL inh inactive and mHTT-CaM PPI inh inactive.
`Cc1ccc2ncn(C3CCN(C(=O)C(C)Oc4ccccc4)CC3)c2c1` (stereo not drawn) gave Pf apPOL inh inactive and mHTT-CaM PPI inh inactive.
Screening COc1ccc(-n2cc(C(=O)N3CCN(c4ccccc4F)CC3)c3ccccc3c2=O)cc1 returned Pf apPOL inh inactive and mHTT-CaM PPI inh inactive.
`Cc1cc(C)cc(NC(=O)N2CCCC(C)(C(=O)NCc3ccccc3C)C2)c1` (stereo not drawn) gave Pf apPOL inh inactive and mHTT-CaM PPI inh inactive.
`CC1CCN(Cc2cc([N+](=O)[O-])c(O)c3ncccc23)CC1` gave Pf apPOL inh inactive and mHTT-CaM PPI inh 100.0.
Screening CCN(CC)c1ccc(NC(=O)c2cnccn2)cc1 returned Pf apPOL inh inactive and mHTT-CaM PPI inh 60.
Cc1cc(Cl)ccc1N(CC(=O)Nc1ccc(F)cc1)S(C)(=O)=O was read as Pf apPOL inh inactive and mHTT-CaM PPI inh inactive.
Screening O=C(CCC(=O)N1CCN(Cc2csc(-c3ccccc3)n2)CC1)c1ccccc1 returned Pf apPOL inh inactive and mHTT-CaM PPI inh inactive.
CCc1nc(C)nc(N2CCN(C(=O)C3CC3)CC2)c1Cc1ccc(Cl)cc1 was read as Pf apPOL inh inactive and mHTT-CaM PPI inh inactive.
`O=C(/C=C/c1ccc(-c2ccc([N+](=O)[O-])cc2)o1)c1ccco1` gave Pf apPOL inh inactive and mHTT-CaM PPI inh inactive.
Screening COc1ccc2c(c1)c(=O)c1ccccc1n2CC(=O)Nc1ccc(C(F)(F)F)cc1 returned Pf apPOL inh inactive and mHTT-CaM PPI inh inactive.
`CC(C)(C)c1ccc(OCC(O)CN2CCN(CCO)CC2)cc1` (stereo not drawn) gave Pf apPOL inh inactive and mHTT-CaM PPI inh inactive.
Screening N#CC1=C(N)C(C#N)(C#N)C(c2ccc(I)cc2)C=C1C1CC1 (stereo not drawn) returned Pf apPOL inh inactive and mHTT-CaM PPI inh 58.
Screening CC(C)N1CCC2=C(C1)C1(C(=O)Nc3ccccc31)C(C#N)(C#N)C(N)=C2C#N (stereo not drawn) returned Pf apPOL inh inactive and mHTT-CaM PPI inh inactive.
COc1cc(NC(=O)Cn2cnc([N+](=O)[O-])n2)cc([N+](=O)[O-])c1 was read as Pf apPOL inh inactive and mHTT-CaM PPI inh inactive.
Cc1cc(C)cc(N=C2NC(=O)/C(=C/c3ccco3)S2)c1 was read as Pf apPOL inh inactive and mHTT-CaM PPI inh 79.
`NC(=O)COc1ccc(/C=C2\SC(=Nc3ccccc3)N(Cc3ccccc3)C2=O)cc1` gave Pf apPOL inh inactive and mHTT-CaM PPI inh inactive.
`Oc1c(C=NCc2ccc(F)cc2)[nH]c2ccc(Br)c(Cl)c12` gave Pf apPOL inh inactive and mHTT-CaM PPI inh 55.
Screening COc1ccccc1N1CCN(Cc2cc([N+](=O)[O-])c(O)c3ncccc23)CC1 returned Pf apPOL inh inactive and mHTT-CaM PPI inh 100.2.
`Cc1ccc(/C(N)=N/OC(=O)COc2ccc(Br)c(C)c2)cc1` gave Pf apPOL inh inactive and mHTT-CaM PPI inh inactive.
Screening COCCN=C1Nc2ccccc2CNC12CCN(C(=O)c1ccccc1C(F)(F)F)C2 (stereo not drawn) returned Pf apPOL inh inactive and mHTT-CaM PPI inh inactive.
COCc1nc2c(NC(=O)C(C)C)cccn2n1 was read as Pf apPOL inh inactive and mHTT-CaM PPI inh inactive.
For O=C(NCCN1CCOCC1)c1cc2n(n1)CCCN(Cc1cccc(F)c1)C2=O the results were Pf apPOL inh inactive and mHTT-CaM PPI inh inactive.
Screening COc1ccc(CCNC(=O)c2ccc(Br)o2)cc1 returned Pf apPOL inh inactive and mHTT-CaM PPI inh inactive.
CCN(CCCNC(=O)Cn1cc2c(n1)CCC(C)C2)c1cccc(C)c1 (stereo not drawn) was read as Pf apPOL inh inactive and mHTT-CaM PPI inh inactive.
Screening COc1ccc(CNc2ccc3c(c2)OCO3)cc1Br returned Pf apPOL inh inactive and mHTT-CaM PPI inh 96.
For CCC(C)NC(=O)C1CCN(c2cccc(OC)c2)C1=O (stereo not drawn) the results were Pf apPOL inh inactive and mHTT-CaM PPI inh inactive.
Screening COc1ccccc1/C=C1/C(=O)N(c2cccc(Cl)c2)N=C1C returned Pf apPOL inh inactive and mHTT-CaM PPI inh inactive.
Screening O=C(Nc1ccc2c(c1)OCO2)N1CCC2(CC1)Nc1cc(F)ccc1-n1cccc12 returned Pf apPOL inh inactive and mHTT-CaM PPI inh 68.
COc1cccc(C2C(=C(O)c3ccc(C)cc3)C(=O)C(=O)N2CCN2CCOCC2)c1OC (stereo not drawn) was read as Pf apPOL inh inactive and mHTT-CaM PPI inh inactive.
For O=C1CC(N2CCC(c3ccncc3)CC2)C(=O)N1c1cc(Cl)cc(Cl)c1 (stereo not drawn) the results were Pf apPOL inh inactive and mHTT-CaM PPI inh inactive.
Screening Cc1cc(C)n(-c2cc(NCc3cccc(F)c3)ncn2)n1 returned Pf apPOL inh inactive and mHTT-CaM PPI inh inactive.
For COc1ccc(-c2nc3cccnc3n2C2CCN(C(=O)NC(C)C)C2)cc1 (stereo not drawn) the results were Pf apPOL inh inactive and mHTT-CaM PPI inh inactive.
`COCCn1c(C2CCN(S(=O)(=O)c3cccc(C)c3)C2)nc2cccnc21` (stereo not drawn) gave Pf apPOL inh inactive and mHTT-CaM PPI inh inactive.
For CCn1c(-c2cc(NC(=O)c3cccnc3)n[nH]2)cc2ccccc21 the results were Pf apPOL inh inactive and mHTT-CaM PPI inh inactive.
